The target of assay [1] is Hepatocyte nuclear factor 4-alpha (Homo sapiens) (UniProt P41235). As to the kind of experiment: ATG_HNF4a_TRANS: Attagene TRANS-FACTORIAL HepG2 Assay for human Hepatocyte Nuclear Factor 4 alpha (HNF4a) (AID 2282982; active = hit-call score of the fitted dose curve at least 0.9, where 1 is the maximum). The settings on record: HepG2 HNF4a transactivation reporter, mRNA readout. The gist of the method: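 Using HepG2 liver cells transfected with GAL4-UAS reporter units, chemical-induced mRNA increases were assessed after 24 hours. Fluorescent RT-PCR fragments were separated by capillary electrophoresis and compared with DMSO negative controls.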
Sequence of Hepatocyte nuclear factor 4-alpha (Homo sapiens) (P41235 whole entry, looked up, the tested form may be a part): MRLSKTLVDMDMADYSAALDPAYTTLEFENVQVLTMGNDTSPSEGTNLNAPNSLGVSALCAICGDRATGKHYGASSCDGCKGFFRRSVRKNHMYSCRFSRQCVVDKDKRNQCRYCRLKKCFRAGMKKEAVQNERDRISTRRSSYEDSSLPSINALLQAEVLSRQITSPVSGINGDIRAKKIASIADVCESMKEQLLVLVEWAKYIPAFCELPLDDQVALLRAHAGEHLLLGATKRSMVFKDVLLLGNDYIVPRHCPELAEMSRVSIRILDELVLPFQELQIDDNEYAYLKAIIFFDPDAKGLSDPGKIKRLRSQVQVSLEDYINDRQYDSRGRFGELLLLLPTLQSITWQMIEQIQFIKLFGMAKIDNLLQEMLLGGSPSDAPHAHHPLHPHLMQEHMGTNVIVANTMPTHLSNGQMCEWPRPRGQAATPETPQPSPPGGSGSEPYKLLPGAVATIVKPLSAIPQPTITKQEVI

A short description of assay [2]: ATG_M_06_TRANS: Attagene TRANS-FACTORIAL HepG2 Assay for M06 Transcription Factor (Internal Marker) (AID 2282983; active = hit-call score of the fitted dose curve at least 0.9, where 1 is the maximum;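 as to AC50: potency for rise in reporter mRNA above DMSO baseline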). The settings on record: HepG2 Attagene TRANS M06 internal marker reporter. The method, boiled down:
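Background control endpoint: reporter mRNA from transiently transfected HepG2 after 24 h dosing, detected by RT-PCR with capillary electrophoresis fluorescence. Analysed for gain versus DMSO.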

The nature of assay [3]: ATG_M_32_TRANS: Attagene TRANS-FACTORIAL HepG2 Assay for M32 Transcription Factor (Internal Marker) (AID 2282984; active = hit-call score of the fitted dose curve at least 0.9, where 1 is the maximum;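 also: transcript level of a background control reporter unit measured by RT-PCR and capillary electrophoresis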). The settings on record: HepG2 Attagene TRANS M32 internal marker reporter. The gist of the method: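 Fluorescence-detected mRNA induction, HepG2 liver cells, 24 h after dosing. Multiple GAL4-UAS reporter units introduced by transient transfection; background-control endpoint analysed for gain of signal against DMSO.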

Assay [4] addresses Nuclear receptor subfamily 4 group A member 2 (Homo sapiens) (UniProt P43354). Briefly: ATG_NURR1_TRANS: Attagene TRANS-FACTORIAL HepG2 Assay for human Nuclear Receptor Related Protein 1 (NURR1) (AID 2282985; active = hit-call score of the fitted dose curve at least 0.9, where 1 is the maximum). The settings on record: HepG2 Attagene TRANS reporter, mRNA readout. The method, boiled down:
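Chimeric NR-Gal4 proteins were expressed in human HepG2 cells bearing GAL4-UAS reporter units, and induced reporter mRNA was quantified 24 h post-dosing by RT-PCR and capillary electrophoresis.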

In assay [5] the target is Transcriptional activator Myb (Homo sapiens) (UniProt P10242). Briefly: ATG_Myb_CIS: Attagene CIS-FACTORIAL HepG2 Assay for human Myeloblastosis (Myb) Proto-Oncogene Transcription Factor (AID 2282986). To be noted: HepG2 Attagene CIS-FACTORIAL Myb reporter transcription; actives raise or lower the signal. The method, boiled down:
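Reporter mRNA is quantified by RT-PCR and capillary electrophoresis 24 h after dosing HepG2 cells transfected with cis-regulated reporter units, which track endogenous transcription factor activity. Gain and loss of signal are fitted versus DMSO baseline.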

In assay [6] the target is Nuclear respiratory factor 1 (Homo sapiens) (UniProt Q16656). As to the kind of experiment: ATG_NRF1_CIS: Attagene CIS-FACTORIAL HepG2 Assay for human Nuclear Respiratory Factor 1 (NRF1) Orphan Gene (AID 2282987). The settings on record: HepG2 NRF1 cis-element reporter, Attagene multiplex; actives raise or lower the signal. The gist of the method:
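Endogenous NRF1-driven reporter transcription in transfected HepG2 cells after 24 h treatment. Readout: RT-PCR products, 6-FAM labelled and resolved by capillary electrophoresis; changes fitted both directions relative to DMSO.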

Assay [7] can be described thus: ATG_NFI_CIS: Attagene CIS-FACTORIAL HepG2 Assay for human Nuclear Factor I (NFI) (AID 2282989). To be noted: HepG2 cis-regulatory reporter, NFI response element transcription; actives raise or lower the signal. The gist of the method:
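HepG2, transient MRTU, 24 h exposure; RNA→cDNA→PCR→FAM label→HpaI→CE fluorescence. Bidirectional fit, DMSO = baseline.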

Assay [8] concerns the target Myc proto-oncogene protein (Homo sapiens) (UniProt P01106). Briefly: ATG_Myc_CIS: Attagene CIS-FACTORIAL HepG2 Assay for human Myelocytomatosis (Myc) Proto-Oncogene Transcription Factor (AID 2282990). To be noted: HepG2, Attagene cis-reporter transcription factor activity; actives raise or lower the signal. The gist of the method: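 DMSO-normalised, bidirectionally fitted reporter mRNA signal. HepG2 cells transfected with cis reporter constructs, treated 24 h; transcripts detected by RT-PCR, 6-FAM primer extension and CE.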

In assay [9] the target is Cellular tumor antigen p53 (Homo sapiens) (UniProt P04637). As to the kind of experiment: ATG_p53_CIS: Attagene CIS-FACTORIAL HepG2 Assay for human p53 Transcription Factor (AID 2282994). The settings on record: HepG2 p53 cis-element reporter, Attagene mRNA; actives raise or lower the signal. The method, boiled down: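 Read-out: reporter mRNA by RT-PCR plus capillary electrophoresis with fluorescence detection. Human HepG2 liver cells carried transfected multi-reporter cis-element constructs, dosed 24 h. Gain or loss of signal fitted bidirectionally against DMSO control.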
Sequence of Cellular tumor antigen p53 (Homo sapiens) (P04637 whole entry, looked up): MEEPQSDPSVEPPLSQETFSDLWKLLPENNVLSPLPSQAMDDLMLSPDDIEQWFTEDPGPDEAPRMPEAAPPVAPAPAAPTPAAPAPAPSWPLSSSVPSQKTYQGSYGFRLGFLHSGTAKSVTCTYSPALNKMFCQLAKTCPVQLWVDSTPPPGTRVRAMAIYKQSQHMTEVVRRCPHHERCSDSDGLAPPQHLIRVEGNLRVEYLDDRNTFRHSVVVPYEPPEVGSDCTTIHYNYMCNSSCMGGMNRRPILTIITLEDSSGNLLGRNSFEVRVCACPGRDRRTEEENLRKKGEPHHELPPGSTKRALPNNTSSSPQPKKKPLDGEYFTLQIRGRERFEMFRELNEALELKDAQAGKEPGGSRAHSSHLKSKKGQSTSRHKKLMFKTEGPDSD

Assay [10] is described as follows: BSK_3C_TissueFactor: BioMAP Diversity Plus: 3C Assay for Tissue Factor Biomarker Activity (AID 2282997). To be noted: BioMAP 3C HUVEC, tissue factor biomarker readout; actives raise or lower the signal. The method, boiled down: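 After a 24 h chemical exposure of primary human umbilical vein endothelial cells, Tissue Factor levels were quantified by ELISA.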
Assay [11] can be described thus: BSK_3C_uPAR: BioMAP Diversity Plus: 3C Assay for Urokinase-type plasminogen activator receptor (uPAR) Biomarker Activity (AID 2282998). The settings on record: BioMAP 3C HUVEC, uPAR biomarker ELISA; actives raise or lower the signal. The method, boiled down:
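Dose primary human umbilical vein endothelial cells, incubate 24 h, measure cell-surface uPAR by ELISA, then fit the signal in both directions against the DMSO negative control.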
In general terms: In an ELISA, binding on a coated surface is turned into a signal by an enzyme label.

Assay [12] is described as follows: BSK_4H_Eotaxin3: BioMAP Diversity Plus: 4H Assay for Eotaxin 3 Biomarker Activity (AID 2283000).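 As to outcome: CCL26 protein level quantified by ELISA in parallel with SRB cytotoxicity check.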 To be noted: primary human endothelial cells (HUVEC); actives raise or lower the signal. The method, boiled down: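 Chemicals were added to human umbilical vein endothelium cultures, and Eotaxin-3 was quantified by ELISA at 24 h. Values were derived by bidirectional fitting with DMSO serving as negative control and activity baseline.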

Assay [13] has as its target human Peroxisome Proliferator-activated Receptor delta (PPARd), PPARD (gene 5467) (UniProt Q03181). Briefly: ATG_PPARd_TRANS: Attagene TRANS-FACTORIAL HepG2 Assay for human Peroxisome Proliferator-activated Receptor delta (PPARd) (AID 2283002; active = hit-call score of the fitted dose curve at least 0.9, where 1 is the maximum). The gist of the method:
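Measured quantity: GAL4-UAS reporter transcript induction in HepG2 after 24 h chemical dosing, with NR-Gal4 chimeras supplied by transient transfection. Detection by RT-PCR and capillary electrophoresis; upward fit against DMSO.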

Assay [14] can be described thus: ATG_NF_kB_CIS: Attagene CIS-FACTORIAL HepG2 Assay for human Nuclear Factor Kappa B (NF-kB) (AID 2282991). The settings on record: HepG2 Attagene cis-factorial NF-kB reporter mRNA; actives raise or lower the signal. The gist of the method:
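Readout is reporter transcript level, gain or loss versus DMSO, measured 24 h post-dose via RT-PCR, fluorescent labelling and capillary electrophoresis. Human HepG2 liver cells carried transiently transfected CIS reporter constructs reflecting endogenous factors.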

The nature of assay [15]: ATG_NRF2_ARE_CIS: Attagene CIS-FACTORIAL HepG2 Assay for human Nuclear Factor Erythroid 2 Related Factor 2 (NFR2) response to Antioxidant Response Elements (ARE) (AID 2282992). To be noted: HepG2 Attagene ARE/NRF2 reporter, transcription factor activity; actives raise or lower the signal. The method, boiled down: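 Readout: reporter mRNA quantified by RT-PCR plus FAM-labelled primer extension, HpaI digestion and capillary electrophoresis, 24 h after dosing transfected HepG2 cells. Gain or loss of signal is fitted bidirectionally against DMSO baseline.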

Assay [16] can be described thus: ATG_Oct_MLP_CIS: Attagene CIS-FACTORIAL HepG2 Assay for human Octamer-Binding Transcription Factor (Oct) (AID 2282993). To be noted: HepG2 Attagene cis-factorial Oct reporter, mRNA; actives raise or lower the signal. The gist of the method:
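Multiplexed cis-reporter assay in human liver HepG2 cells, 24 h incubation. Reporter RNA amplified and labelled, then resolved by capillary electrophoresis; DMSO serves as negative control and baseline.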

The nature of assay [17]: BSK_3C_VCAM1: BioMAP Diversity Plus: 3C Assay for Vascular cell adhesion molecule 1 (VCAM1) Biomarker Activity (AID 2282999). To be noted: BioMAP 3C HUVEC, VCAM1 ELISA, cytokine-stimulated; actives raise or lower the signal. The method, boiled down: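 Vascular primary endothelium (human umbilical vein) was exposed to chemicals and assayed 24 h later. VCAM-1 levels came from ELISA, with DMSO serving as baseline for bidirectional fitting.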

Assay [18] concerns the target human Peroxisome Proliferator-activated Receptor alpha (PPARa), PPARA (gene 5465) (UniProt Q07869). As to the kind of experiment: ATG_PPARa_TRANS: Attagene TRANS-FACTORIAL HepG2 Assay for human Peroxisome Proliferator-activated Receptor alpha (PPARa) (AID 2283001; active = hit-call score of the fitted dose curve at least 0.9, where 1 is the maximum;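 as to AC50: potency for gain of reporter signal over DMSO so agonist or activator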). The gist of the method:
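Exposure: 24 h, transiently transfected HepG2 cells. Endpoint: GAL4-UAS reporter mRNA, RT-PCR with capillary electrophoresis fluorescence. Baseline: DMSO; increases fitted.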

Read-out in assay [19]: Intercellular Adhesion Molecule 1 (ICAM1), ICAM1 (gene 3383)
Briefly: BSK_3C_ICAM1: BioMAP Diversity Plus: 3C Assay for Intercellular Adhesion Molecule 1 (ICAM1) Biomarker Activity (AID 2283003). To be noted: primary human endothelial cells (HUVEC); actives raise or lower the signal. The gist of the method: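 Using DMSO as baseline, bidirectional curve fitting was applied to ICAM-1 ELISA signals from HUVEC in the 3C system, measured 24 h after compound addition.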

Where “and” joins values, the source holds several entries; their conditions need not be identical. Equal values may be shown once. Results filed as inconclusive are left out. A structure can be active in one record and inactive in another. Calls of active or inactive are those of the source. The calls were made as follows, unless noted: active = hit-call score of the fitted dose curve at least 0.9, where 1 is the maximum; inactive = score below 0.9.

Sequence of Transcriptional activator Myb (Homo sapiens) (P10242 whole entry, looked up): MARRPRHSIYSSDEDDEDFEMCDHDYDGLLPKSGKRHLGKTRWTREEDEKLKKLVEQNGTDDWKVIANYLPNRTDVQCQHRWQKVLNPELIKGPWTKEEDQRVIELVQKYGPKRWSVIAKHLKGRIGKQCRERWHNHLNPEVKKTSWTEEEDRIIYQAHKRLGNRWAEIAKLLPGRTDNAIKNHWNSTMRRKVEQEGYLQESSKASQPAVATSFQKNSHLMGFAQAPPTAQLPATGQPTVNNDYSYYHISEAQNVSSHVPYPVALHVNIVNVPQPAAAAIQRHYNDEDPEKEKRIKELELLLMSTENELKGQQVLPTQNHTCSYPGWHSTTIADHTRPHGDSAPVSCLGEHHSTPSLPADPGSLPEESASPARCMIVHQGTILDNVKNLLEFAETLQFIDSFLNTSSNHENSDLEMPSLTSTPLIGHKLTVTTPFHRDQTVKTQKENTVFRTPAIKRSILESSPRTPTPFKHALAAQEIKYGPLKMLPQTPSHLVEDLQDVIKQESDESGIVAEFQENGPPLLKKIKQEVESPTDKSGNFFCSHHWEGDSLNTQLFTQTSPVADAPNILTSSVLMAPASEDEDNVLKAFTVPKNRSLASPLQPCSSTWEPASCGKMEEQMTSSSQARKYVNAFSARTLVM
Sequence of Nuclear respiratory factor 1 (Homo sapiens) (Q16656 whole entry, looked up): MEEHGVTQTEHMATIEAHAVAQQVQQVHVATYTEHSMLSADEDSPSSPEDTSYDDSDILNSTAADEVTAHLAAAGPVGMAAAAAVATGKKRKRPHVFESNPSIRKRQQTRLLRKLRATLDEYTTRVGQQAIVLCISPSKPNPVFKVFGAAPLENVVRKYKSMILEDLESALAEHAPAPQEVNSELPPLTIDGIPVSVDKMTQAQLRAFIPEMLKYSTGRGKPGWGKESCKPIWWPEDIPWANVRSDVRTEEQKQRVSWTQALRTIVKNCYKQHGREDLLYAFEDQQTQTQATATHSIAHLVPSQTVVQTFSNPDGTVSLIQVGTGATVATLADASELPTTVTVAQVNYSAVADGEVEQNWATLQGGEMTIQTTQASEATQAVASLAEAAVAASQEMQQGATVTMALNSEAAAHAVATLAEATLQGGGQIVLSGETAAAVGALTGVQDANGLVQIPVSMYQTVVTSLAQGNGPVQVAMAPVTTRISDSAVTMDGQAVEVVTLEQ
Sequence of Myc proto-oncogene protein (Homo sapiens) (P01106 whole entry, looked up): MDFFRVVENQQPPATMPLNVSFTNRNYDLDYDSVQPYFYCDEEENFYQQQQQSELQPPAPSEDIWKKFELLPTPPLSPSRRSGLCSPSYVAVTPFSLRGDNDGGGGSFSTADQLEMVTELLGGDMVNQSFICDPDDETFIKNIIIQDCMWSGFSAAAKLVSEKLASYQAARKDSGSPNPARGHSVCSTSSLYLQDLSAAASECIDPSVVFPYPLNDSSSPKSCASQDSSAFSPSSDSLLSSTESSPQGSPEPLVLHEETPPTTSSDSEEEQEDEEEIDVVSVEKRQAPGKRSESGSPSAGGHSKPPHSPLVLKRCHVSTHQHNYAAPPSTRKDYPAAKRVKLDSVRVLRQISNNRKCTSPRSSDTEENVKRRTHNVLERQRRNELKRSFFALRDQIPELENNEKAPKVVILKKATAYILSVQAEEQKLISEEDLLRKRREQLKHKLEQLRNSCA
Sequence of human Peroxisome Proliferator-activated Receptor delta (PPARd), PPARD (gene 5467) (Q03181 whole entry, looked up, the tested form may be a part): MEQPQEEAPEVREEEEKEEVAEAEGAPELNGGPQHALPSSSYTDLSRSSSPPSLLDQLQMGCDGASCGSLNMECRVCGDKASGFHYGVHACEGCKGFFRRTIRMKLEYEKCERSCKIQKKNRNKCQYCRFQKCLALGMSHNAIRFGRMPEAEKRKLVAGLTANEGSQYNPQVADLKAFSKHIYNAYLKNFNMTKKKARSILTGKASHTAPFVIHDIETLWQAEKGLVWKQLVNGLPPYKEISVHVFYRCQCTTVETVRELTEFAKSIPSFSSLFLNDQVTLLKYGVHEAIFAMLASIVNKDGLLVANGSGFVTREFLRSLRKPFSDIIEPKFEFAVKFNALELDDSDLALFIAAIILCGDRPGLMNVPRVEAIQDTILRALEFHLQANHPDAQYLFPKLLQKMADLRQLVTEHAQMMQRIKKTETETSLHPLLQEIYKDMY
Sequence of human Peroxisome Proliferator-activated Receptor alpha (PPARa), PPARA (gene 5465) (Q07869 whole entry, looked up, the tested form may be a part): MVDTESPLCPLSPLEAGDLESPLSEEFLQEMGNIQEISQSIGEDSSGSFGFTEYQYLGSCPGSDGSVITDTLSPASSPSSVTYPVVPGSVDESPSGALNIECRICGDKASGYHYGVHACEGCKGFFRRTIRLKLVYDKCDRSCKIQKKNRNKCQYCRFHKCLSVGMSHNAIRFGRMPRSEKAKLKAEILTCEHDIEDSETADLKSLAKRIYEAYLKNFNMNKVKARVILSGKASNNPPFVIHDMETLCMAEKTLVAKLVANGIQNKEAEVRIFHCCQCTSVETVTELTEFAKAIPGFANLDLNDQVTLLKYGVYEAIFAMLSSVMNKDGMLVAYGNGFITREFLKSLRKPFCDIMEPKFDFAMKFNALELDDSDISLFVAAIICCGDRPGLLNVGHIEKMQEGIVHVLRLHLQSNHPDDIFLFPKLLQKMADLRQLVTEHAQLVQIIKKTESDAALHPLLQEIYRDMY
Sequence of Nuclear receptor subfamily 4 group A member 2 (Homo sapiens) (P43354 whole entry, looked up, the tested form may be a part): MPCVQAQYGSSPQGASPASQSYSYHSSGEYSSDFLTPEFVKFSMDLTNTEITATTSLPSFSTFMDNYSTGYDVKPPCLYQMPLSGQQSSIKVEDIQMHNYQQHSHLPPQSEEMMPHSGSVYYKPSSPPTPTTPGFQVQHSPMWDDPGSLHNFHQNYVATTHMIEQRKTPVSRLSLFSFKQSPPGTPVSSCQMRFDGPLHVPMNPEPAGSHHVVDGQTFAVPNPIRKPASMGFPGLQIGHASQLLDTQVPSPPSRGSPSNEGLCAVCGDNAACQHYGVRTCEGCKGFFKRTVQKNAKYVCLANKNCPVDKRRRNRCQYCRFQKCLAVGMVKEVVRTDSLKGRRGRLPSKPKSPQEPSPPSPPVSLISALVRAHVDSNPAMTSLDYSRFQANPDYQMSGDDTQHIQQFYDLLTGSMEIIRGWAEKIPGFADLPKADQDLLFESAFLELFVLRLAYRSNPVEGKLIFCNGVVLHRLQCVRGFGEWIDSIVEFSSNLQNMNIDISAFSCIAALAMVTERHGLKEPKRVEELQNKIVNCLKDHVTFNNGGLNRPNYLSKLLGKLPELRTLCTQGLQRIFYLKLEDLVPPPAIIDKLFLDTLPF

In general, AC50 refers to the midpoint of the concentration-response curve, whichever way the signal moves. On to `CCCCC(CC)CO[N+](=O)[O-]` (centres undefined), for which the result in [1], in assay [2], in assay [3], in assay [4], in assay [5] and in assay [6] was inactive. The result in [7], in [8], in assay [9], in assay [11] and in assay [13] was inactive. For the same compound, the AC50 in assay [10] is 28.6 µM (active); in assay [12], 30.4 µM (active).

On to `COc1cccc(C=O)c1`, for which the compound was classed as inactive in [1], in assay [2], in assay [3], in [5], in assay [6] and in assay [7]. Further, the compound was called inactive in [8], in assay [14], in assay [15], in [16] and in assay [9].

For the compound `O=C(O)C(F)(F)C(F)(F)C(F)(F)C(F)(F)C(F)(F)C(F)(F)C(F)(F)C(F)(F)C(F)(F)C(F)(F)F`, the outcome in assay [1], in assay [3], in [4], in assay [5], in assay [7] and in assay [8] was inactive. The call in [14], in [10], in [11], in [17], in assay [12] and in assay [18] was inactive. Further, the AC50 is 129 µM (active) in assay [2]; 154 µM (active) in [5]; 162 µM (active) and 31.1 µM (active) in assay [6]; 157 µM (active) in assay [7]; 95.5 µM (active) in assay [14]; 58.3 µM (active) and 37.6 µM (active) in assay [9]. The AC50 is 33 µM (active) and 5.02 µM (active) in assay [10]; 31.9 µM (active) and 4.88 µM (active) in assay [11]; 36.9 µM (active) in [17]; 33.4 µM (active) in assay [12].

In the case of `Oc1c(I)cc(I)cc1I`, the result in assay [1], in assay [2], in assay [3], in [5], in assay [6] and in [7] was inactive. For the same compound, the compound was called inactive in [8], in [14], in [15], in assay [9], in assay [10] and in assay [13]. The outcome in assay [19] was inactive. For the same compound, the AC50 is 100 µM (active) in assay [4], 10.5 µM (active) in [11], 20 µM (active) in [12] and 16.6 µM (active) in assay [18].

As to `[O-][Cl+2]([O-])O`, the result in assay [1], in [2], in assay [3], in assay [4], in [5] and in assay [6] was inactive. Further, the call in [7], in [8], in assay [14], in assay [16] and in [9] was inactive.

As for `CCN(CC)C(=O)Cl`, the call in assay [1], in assay [2], in assay [3], in assay [5], in assay [6] and in [7] was inactive. Besides, the compound was classed as inactive in [8], in assay [14], in [15], in assay [16], in assay [9] and in assay [13].

As to `C=C(C)C(=O)[O][Sn]([CH2]CCC)([CH2]CCC)[CH2]CCC`, the compound was called inactive in [1], in assay [2], in assay [5], in [6], in [7] and in assay [8]. Besides, the outcome in assay [14], in [9], in assay [18] and in [13] was inactive. The AC50 is 0.00168 µM (active) in [4]; 0.412 µM (active) in [16]; 0.148 µM (active) in [10]; 0.148 µM (active) in assay [11]; 0.148 µM (active) in assay [17]; 0.254 µM (active) in [12]. Also, the half-maximal activity concentration (AC50) in [19] was 0.155 µM (active).

Take `Cc1ccccc1N`: the compound was called inactive in assay [1], in [3], in [4], in assay [5], in [6] and in assay [7]. The compound was classed as inactive in [8], in assay [14], in assay [15], in [16], in [9] and in [10]. Further, the outcome in assay [11], in [12], in [18] and in [13] was inactive.

The values are drawn from PubChem BioAssay (EPA / NIEHS).
